Rows were chosen to be rich in hits. Some 4.1% of all compounds tested hit in one or more screens of this group.
MEKK2 WT-MEK5 = raises or lowers MEK5 binding to wildtype human MEKK2 PB1 domain. Q9Y2U5. bead flow cytometry, Alexa488-MEK5 binding to MEKK2 WT; actives lie on both sides. binding response (% of control), % at 10 µM. 290,000 compounds, 1.1% hits; in the data active = binding response below about 67% or above about 130%
MEKK2mut PB1 HTS = signal of MEK5 binding to mutant human MEKK2 PB1 domain | bead flow cytometry, Alexa488-MEK5 binding to MEKK2 mutant | percent response, % at 10 µM | AID 1530 | 290,000 compounds, 0.35% hits; in the data active = percent response above about 24%, passing the limit was not always enough
CHT PAM = allosterically activates the human high affinity choline transporter | CHT-expressing cells, membrane potential dye, choline EC20; hits give high values; LV-AA mutant CHT in HEK293 cells | B-score at 10 µM | 310,000 compounds, 0.49% hits | AID 488977;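 active = initial fluorescence not abnormally high and integrated response B-score, plate-corrected, over 3 SD above library mean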
Target sequence (Q9GZV3 whole entry, looked up): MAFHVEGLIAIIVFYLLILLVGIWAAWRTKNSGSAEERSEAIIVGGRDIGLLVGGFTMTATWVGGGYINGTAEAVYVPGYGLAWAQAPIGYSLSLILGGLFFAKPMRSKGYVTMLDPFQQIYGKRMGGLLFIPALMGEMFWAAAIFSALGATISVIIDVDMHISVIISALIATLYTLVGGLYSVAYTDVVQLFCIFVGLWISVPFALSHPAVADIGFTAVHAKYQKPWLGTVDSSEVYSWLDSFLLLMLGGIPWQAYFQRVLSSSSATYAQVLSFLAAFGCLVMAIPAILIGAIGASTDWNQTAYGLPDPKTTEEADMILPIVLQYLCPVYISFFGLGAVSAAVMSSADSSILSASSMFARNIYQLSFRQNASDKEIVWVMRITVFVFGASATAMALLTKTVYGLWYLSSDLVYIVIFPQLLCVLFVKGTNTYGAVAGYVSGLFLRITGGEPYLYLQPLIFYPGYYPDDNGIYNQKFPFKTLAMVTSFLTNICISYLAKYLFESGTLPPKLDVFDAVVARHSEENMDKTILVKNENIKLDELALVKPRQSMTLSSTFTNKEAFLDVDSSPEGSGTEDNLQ
CHT block = inhibits the human high affinity choline transporter; Q9GZV3; B-score at 10 µM; CHT-expressing cells, membrane potential dye, choline response; hits give low values; 310,000 compounds, 0.86% hits;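 active = B-score over 3 SD under the library average, and starting fluorescence ratio not unusually high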;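 also: choline stimulus applied at its EC90 after an EC20 pre-addition; B-score computed on integrated fluorescence ratio after choline addition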
MEKK3 PB1 HTS = raises or lowers MEK5 binding to the human MEKK3 PB1 domain. bead-based flow cytometry, Alexa488-MEK5 binding to MEKK3; actives lie on both sides; 0 = blocked by unlabeled MEK5, 100 = vehicle. 290,000 compounds, 1.4% hits. binding response (% of control), % at 10 µM. AID 1529;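 active = binding response more than 3 SD above or below the average of its plate-row segment, actives on both sides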;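 also: Alexa488 bead fluorescence after subtracting the streptavidin-only scavenger bead signal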
Mot1-301 SUMO = inhibitors of SUMOylation pathway: yeast Mot1-301 growth rescue; 320,000 compounds, 1% hits; AID 2716; S. cerevisiae Mot1-301 growth rescue, ATP luminescence, 38.5C; percent above DMSO median, 100 means doubled; growth rescue, % at 18.8 µM;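 active = every valid replicate shows activation above 250% relative to neutral control wells; inactive = the rest, any valid replicate at or below 250%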;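 also: OY570 slx delta 5 strain wells were the positive control but not used for scaling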
MEKK2wt confirm = raises or lowers MEK5 binding to wildtype human MEKK2, retest. 5,900 compounds, 2.4% hits. shares compounds with MEKK3 PB1 HTS. binding response (% of control), % at 10 µM. bead flow cytometry, Alexa488-MEK5 binding to MEKK2 WT; actives lie on both sides; in the data active = binding response below about 16% or above about 210%; inactive = in between
MEKK2mut-MEK5 = signal of MEK5 binding to mutant human MEKK2, retest; shares compounds with MEKK3 PB1 HTS; bead flow cytometry, Alexa488-MEK5 binding to MEKK2 mutant; percent response, % at 10 µM; 5,900 compounds, 2% hits; AID 1893; in the data active = percent response mostly above about 71%, no sharp cut-off; inactive = mostly below about 38%;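 also: higher means compound restores mutant binding toward wildtype level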
MEKK3 confirm = confirmation of inhibitors of MEK5 binding to human MEKK3; shares compounds with MEKK3 PB1 HTS; bead flow cytometry, Alexa488-MEK5 binding to MEKK3; hits give low values; binding response (% of control), % at 10 µM; 5,900 compounds, 1.8% hits;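 active = binding response below 72% of control, or above a set upper limit, though filed actives all read lower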;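 also: 100% = DMSO only wells and 0% = binding blocked by excess unlabeled MEK5; lower values mean stronger disruption of MEK5 binding to MEKK3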
Active calls of the source: *; i = inactive; x = no result given; [ ] = dose if it differs, or a comment.

SMILES | MEKK2 WT-MEK5 | MEKK2mut PB1 HTS | CHT PAM | CHT block | MEKK3 PB1 HTS | Mot1-301 SUMO | MEKK2wt confirm | MEKK2mut-MEK5 | MEKK3 confirm
O=C1CN(C(=O)c2c(F)cccc2F)C(c2ccc(F)cc2)c2cc(Br)ccc2N1 (stereo not drawn) | 102 | 7 | i | i | 105 | -8 | x | x | x
CN(C)CCCN(C(=O)CCOc1ccccc1)c1nc2ccc(F)cc2s1 | 143* | 7 | x | x | 108 | x | 126 | 10 | 105
O=C(/C=C/c1ccc(Cl)c([N+](=O)[O-])c1)Nc1ccc(NC(=O)c2ccco2)cc1 | 97 | 0 | x | x | 100 | x | x | x | x
COCCN(C(=O)c1cccc(-n2cnnn2)c1)c1c(N)n(CC(C)C)c(=O)[nH]c1=O | x | x | i | i | x | -5 | x | x | x
COc1ccc(N(CC(=O)NCCC2=CCCCC2)S(=O)(=O)c2ccccc2)c(OC)c1 | 110 | 0 | i | i | 123 | 12 | x | x | x
O=C(COc1ccccc1)NC(=S)Nc1cccc2cc(O)ccc12 | 104 | 4 | i | i | 105 | 1 | x | x | x
O=C(Nc1ccccc1Cl)O/N=C/c1ccncc1 | 92 | -3 | i | i | 92 | -1 | x | x | x
O=C(CSC1=NCCS1)N1CCN(c2ccc(Cl)cc2)CC1 | 89 | -6 | i | i | 92 | -7 | x | x | x
COc1cc(/C=N/NC(=O)C[n+]2ccccc2)cc(OC)c1OC(C)=O | 60*[inhibitor] | -30 | i | i | 73*[inhibitor] | 1 | 86 | -11 | 82
Cc1ccc[n+](CC(=O)Nc2c(Cl)cc(Cl)cc2Cl)c1 | 68 | -13 | i | i | 68*[inhibitor] | -10 | 100 | -3 | 98
O=C1NC(=S)S/C1=C\c1coc2ccc(O)cc2c1=O | 95 | -14 | i | i | 93 | 6 | x | x | x
Cc1cc(C)nc(NC(=NCCc2c[nH]c3ccccc23)NC(=O)Nc2ccc(Cl)cc2)n1 | 111 | 1 | i | i | 59*[inhibitor] | -1 | 106 | -2 | 103
OC(COC(c1ccc(F)cc1)c1ccc(F)cc1)CN1CCc2ccccc2C1 (stereo not drawn) | 112 | 1 | i | i | 136* | 7 | 115 | 5 | 100
O=C(CC1C(=O)NCCN1CCCc1ccccc1)NCCc1ccccc1Cl (stereo not drawn) | 126 | 31* | i | i | 102 | 81 | 146 | 21 | 103
COc1ccc(-n2ncc3c2CC(C)(C)CC3NC(=O)CCn2cncn2)cc1 (stereo not drawn) | 101 | 1 | i | i | 101 | -4 | x | x | x
COc1ccc(C)cc1NC(=O)COC(C)=O | 79 | -5 | i | i | 74*[inhibitor] | -6 | 101 | 0 | 103
COc1ccccc1NC(=O)CC(NC1CCCCC1)C(=O)O (stereo not drawn) | 99 | -1 | i | i | 97 | -7 | x | x | x
O=C(NCCCN1CCCC1=O)C1CCN(S(=O)(=O)c2ccc(Cl)cc2)CC1 | x | x | x | x | x | 0 | x | x | x
O=C(NC(=S)N1CCOCC1)C12CCC3CC(CC(C3)C1)C2 | 99 | 2 | i | i | 134* | -6 | 96 | -4 | 100
Cc1ccc(-c2nc(C(=O)NCCCN(C)C)cc3c2[nH]c2ccccc23)cc1 | 146* | 21 | i | i | 103 | -5 | 156 | 42 | 109
CCCCC(=O)NC(=S)Nc1cccc(NC(=O)c2ccccc2)c1 | 61 | -15 | i | i | 49*[inhibitor] | 4 | 96 | -6 | 99
Cc1ccc(SCCc2cc[n+](CC(=O)c3ccccc3)cc2)cc1 | 143* | -3 | i | i | 101 | 65 | 153 | 36 | 96
CCSC1=NC2(CCCCC2)Nc2sc3c(c21)CCCC3 | 2.0*[inhibitor] | -16 | i | i | 3.0*[inhibitor] | -4 | 97 | 1 | 97
Cc1ccnc(NC(=O)c2cc(S(=O)(=O)N3CCCCC3)ccc2Cl)c1 | 125 | 8 | i | i | 134* | 6 | 104 | 7 | 106
Nn1c(-c2ccccc2)cc(-c2ccccc2)cc1=O | x | x | i | i | x | -7 | x | x | x
SMILES | MEKK2 WT-MEK5 | MEKK2mut PB1 HTS | CHT PAM | CHT block | MEKK3 PB1 HTS | Mot1-301 SUMO | MEKK2wt confirm | MEKK2mut-MEK5 | MEKK3 confirm
CCc1ccc(NC(=O)C(C)n2nc(C)c([N+](=O)[O-])c2C)cc1 (stereo not drawn) | 75 | -2 | i | i | 68*[inhibitor] | 339 | 92 | -7 | 91
CCC(CC)C(=O)Nc1ccccc1NC(C)=O | 96 | 0 | i | i | 97 | 463 | x | x | x
CCN(CC)CCCN(C(=O)c1ccccc1F)c1nc(-c2ccc(OC)cc2)cs1 | 156* | 21 | i | i | 104 | -3 | 150 | 27 | 107
COc1ccc(OC)c(C(=O)c2ccc(C(=O)Nc3ccc(NC(C)=O)cc3)cc2)c1 | 96 | -4 | i | i | 94 | 7 | x | x | x
Oc1ccc(Nc2nc(N3CCCC3)c3ccccc3n2)cc1 | 153* | 21 | i | i | 107 | 21 | 197 | 93* | 109
C/C(=N/NC(=O)c1cc2ccccc2cc1O)C1C(=O)c2ccccc2C1=O | 96 | 0 | i | i | 101 | x | x | x | x
COc1cccc(CC(NC(C)=O)C(=O)NC2CCN(C(=O)Nc3ccc(C)cc3)CC2)c1 (stereo not drawn) | 103 | 6 | x | x | 104 | x | x | x | x
COc1ccc(OCc2nc3c4cc(OC)c(OC)cc4nc(=S)n3[nH]2)cc1 | 106 | 1 | i | i | 128* | 16 | 105 | 4 | 105
CCCCC1CCC(C(=O)Nc2ccc(N3CCOCC3)cc2N2CCOCC2)CC1 (stereo not drawn) | x | x | x | x | x | -9 | x | x | x
O=C(Nc1ccc2nc(-c3cccs3)c(-c3cccs3)nc2c1)NC1CC1 | 20*[inhibitor] | -18 | i | i | 68*[inhibitor] | -8 | 54 | -20 | 95
CCOc1ccc2oc(C(=O)Nc3cc(C)ccn3)c(C)c2c1 | x | x | i | i | x | -12 | x | x | x
COc1ccc(CCC(=O)Nc2cc(Cl)ccc2N2CCN(C)CC2)cc1 | 117 | 25* | i | i | 101 | 22 | 124 | 14 | 108
O=C(CSc1nc2nn(-c3ccccc3)c(=O)c-2c2n1CCCCC2)Nc1cccc(F)c1 | x | x | x | x | x | -8 | x | x | x
